Measured values taken from the supplement of paper PMC9694430.

These compounds were tested on LOC_OS01G60330-cb001 (assay: thermal shift delta Tm vs DMSO control; higher = stronger stabilization (binding)). Conditions: 12.5 µM; protein concentration 2 µM.
Outline: (§1)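 Rice kinase domain constructs were expressed in E. coli, purified, and tested by differential scanning fluorimetry with compound added in DMSO. Each well of a 96-well plate held 19.5 μl of 2 μM kinase in 100 mM potassium phosphate pH 7.5, 150 mM NaCl, 10% glycerol and 5 × SYPRO Orange, and fluorescence was read from 25°C to 95°C at 0.05°C/s. The melting temperature shift is the mean of triplicates, taken against protein with DMSO alone after Boltzmann fitting.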

Structure (SMILES)	thermal shift delta Tm [°C]
COc1ccc(S(=O)(=O)N(CCO)c2ccccc2CN(C)C/C=C/c2ccc(Cl)cc2)cc1 [KN-93 Phosphate]	2.19
CN(C[C@@H]1COCCO1)S(=O)(=O)Nc1ccc2ccc3ncc(-c4cnn(C)c4)cc3c(=O)c2c1	0.33
COc1ccc(CCNCc2ccc(OCc3ccc(Cl)nc3)c(OC)c2)cc1OC	0.8
Clc1ccc(C2(c3ccc(-c4cn[nH]c4)cc3)CCNCC2)cc1	0.98
CN(C)Cc1cccc(N/C(=C2\C(=O)Nc3cc(C(N)=O)ccc32)c2ccccc2)c1	1.3
CC[C@H](CO)Nc1nc(NCc2ccccc2)c2ncn(C(C)C)c2n1 [Roscovitine (Seliciclib,CYC202)]	0.99
Cc1cc(Nc2cc(N3CCN(C)CC3)nc(/C=C/c3ccccc3)n2)n[nH]1	9.2

These compounds were tested on LOC_OS01G60700-cb002 in the same assay as above. Conditions: 12.5 µM; protein concentration 2 µM.
Outline: as §1

Structure (SMILES)	thermal shift delta Tm [°C]
CCOc1cc2ncc(C#N)c(Nc3ccc(OCc4ccccn4)c(Cl)c3)c2cc1NC(=O)/C=C/CN(C)C [Neratinib (HKI-272)]	1.67
COc1cc2nccc(Oc3ccc(NC(=O)Nc4cc(C)on4)c(Cl)c3)c2cc1OC [Tivozanib (AV-951)]	0.04
O=C1NC(=O)C(c2ccccc2[N+](=O)[O-])=C1Nc1ccc(O)c(Cl)c1	1.88
Cc1c(C(=O)N2CCOc3ccc(-c4ccc(N)nc4)cc3C2)ccc(S(C)(=O)=O)c1F	0.98
Cn1nccc1Nc1nccc(-c2ccn([C@H](CO)c3ccc(Cl)c(F)c3)c(=O)c2)n1	0.52
COc1cc2c(N3CCN(C(=O)Nc4ccc(OC(C)C)cc4)CC3)ncnc2cc1OCCCN1CCCCC1 [Tandutinib (MLN518)]	0.63
C[C@@H]1COCCN1c1cc(=O)n2c(n1)N(Cc1cncc(Cl)c1)[C@H](C(F)(F)F)CC2	1.05
COc1ccc(F)c(F)c1C(=O)c1cnc(NC2CCN(S(C)(=O)=O)CC2)nc1N	0.31
O=C(NCc1ccccc1)c1csc(Nc2ccncn2)n1 [Thiazovivin]	0.63
CCN(CC)CCCCNc1ncc2cc(-c3cc(OC)cc(OC)c3)c(NC(=O)NC(C)(C)C)nc2n1	0.92
O=c1cc(N2CCOCC2)oc2c(-c3ccc4c(c3)OCCO4)csc12	-0.31
Nc1ccc(C(=O)Nc2cccc(-c3nc(N4CCOCC4)c4oc5ncccc5c4n3)c2)cn1	1.16
O=C(NC[C@H](O)CO)c1ccncc1Nc1ccc(I)cc1F	0.44
CCOc1cc2ncc(C#N)c(Nc3ccc(F)c(Cl)c3)c2cc1NC(=O)/C=C/CN(C)C [Pelitinib (EKB-569)]	0.94
COc1cc2ncnc(Nc3ccc(Cl)cc3F)c2cc1OC	1.4
Cc1cc(Nc2ncnc3ccc(NC4=NC(C)(C)CO4)cc23)ccc1Oc1ccn2ncnc2c1 [Irbinitinib (ARRY-380, ONT-380)]	-0.86
CC1(C)CNc2cc(NC(=O)c3cccnc3NCc3ccncc3)ccc21 [Motesanib Diphosphate (AMG-706)]	1.09
COC(=O)Nc1ccc(-c2nc(N3CCOCC3)c3cnn(C4CCN(C(=O)OC)CC4)c3n2)cc1	0.54
COc1cc(C(=O)N2CCC(N3CCN(C)CC3)CC2)ccc1Nc1ncc2c(n1)N(C)c1ccccc1C(=O)N2C	0.5

Structure (SMILES)	thermal shift delta Tm [°C]
C=C(C)[C@@H]1CC[C@]2(C)CC[C@]3(C)[C@H](CC[C@@H]4[C@@]5(C)CC[C@H](O)C(C)(C)[C@@H]5CC[C@]43C)[C@@H]12 [Lupeol]	0.65
Oc1cccc(-c2nc(N3CCOCC3)c3oc4ncccc4c3n2)c1	1.37
CCn1c(N)c(C(=O)NC)c(=O)c2ccc(C#CC(C)(O)COC)nc21 (centres undefined)	1.1
CCOc1cc(C(=O)N2CCC(N3CCN(C)CC3)CC2)ccc1Nc1ncc2c(n1)N(C1CCCC1)c1ccccc1C(=O)N2C	0.58
Cc1ccc(NC(=O)c2cccc(C(C)(C)C#N)c2)cc1Nc1ccc2ncn(C)c(=O)c2c1	1.2
Nc1ccc(-c2ccc3ncc4ccc(=O)n(-c5cccc(C(F)(F)F)c5)c4c3c2)cn1 [Torin 2]	1.01
CCN(CC)CCCC(C)Nc1ccnc2cc(Cl)ccc12 (centres undefined) [Chloroquine Phosphate]	0.9
C[C@@H](N)[C@H]1CC[C@H](C(=O)Nc2ccncc2)CC1	1.12
COc1cc(N2CCC(N(C)C)CC2)ccc1Nc1ncc(Cl)c(Nc2ccccc2P(C)(C)=O)n1	0.89
CCCS(=O)(=O)Nc1ccc(F)c(C(=O)c2c[nH]c3ncc(-c4ccc(Cl)cc4)cc23)c1F [Vemurafenib (PLX4032, RG7204)]	0.62
CO[C@H]1C[C@@H]2CC[C@@H](C)[C@@](O)(O2)C(=O)C(=O)N2CCCC[C@H]2C(=O)O[C@H]([C@H](C)C[C@@H]2CC[C@@H](OCCO)[C@H](OC)C2)CC(=O)[C@H](C)/C=C(\C)[C@@H](O)[C@@H](OC)C(=O)[C@H](C)C[C@H](C)/C=C/C=C/C=C/1C [Everolimus (RAD001)]	0.6
COc1ccc(S(=O)(=O)N(CCO)c2ccccc2CN(C)C/C=C/c2ccc(Cl)cc2)cc1 [KN-93 Phosphate]	0.56
CN(C[C@@H]1COCCO1)S(=O)(=O)Nc1ccc2ccc3ncc(-c4cnn(C)c4)cc3c(=O)c2c1	1.15
COc1ccc(CCNCc2ccc(OCc3ccc(Cl)nc3)c(OC)c2)cc1OC	0.19
Clc1ccc(C2(c3ccc(-c4cn[nH]c4)cc3)CCNCC2)cc1	0.54
CN(C)Cc1cccc(N/C(=C2\C(=O)Nc3cc(C(N)=O)ccc32)c2ccccc2)c1	0.57
CC[C@H](CO)Nc1nc(NCc2ccccc2)c2ncn(C(C)C)c2n1 [Roscovitine (Seliciclib,CYC202)]	0.89
Cc1cc(Nc2cc(N3CCN(C)CC3)nc(/C=C/c3ccccc3)n2)n[nH]1	0.77
